Nrf2 ARE act: qHTS of Nrf2 Activators. AREc32 ARE-luciferase reporter (MCF7-derived line), luminescence, 24 h. Potency, µM (doses to about 46.1 µM), hits mostly activators. hit rate 0.31% among 410,000. AID 624171, 2012; further: nearly all actives have a fitted effect of over 65% in size
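AREc32_Fluc, 1000 cells/well, OPTI-MEM + 5% FBS, o/n 37 deg C 5% CO2; 23 nL cpd by pin tool, 24 hr; Steady-Glo 30 min RT, luminescence.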
BRCA1 expr up: qHTS Assay to Identify Small Molecule Activators of BRCA1 Expression. hit rate 1.1% among 380,000. MCF7-BRCA1-FFLuc reporter, luminescence, 48 h; response scale: scaled: vehicle 0%, 10 µM genistein 100%. Potency, µM (top dose mostly 46.1 µM), most hits filed as activators; further: nearly all actives have a fitted effect of over 80% in size
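Using MCF7 cells harboring a BRCA1 firefly luciferase reporter, plated 2 h before compound pinning, the screen measured luminescence after 48 h incubation. Responses were normalized to DMSO and 10 microM genistein, then fitted for concentration-effect.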
IL2 activator: qHTS of IL-2 Activators | IL-2 activation reporter assay, cell-based qHTS; stimulated with anti-CD3/CD4/CD28 beads; in transgenic mouse T cells | activation, % (series mostly up to about 46 µM) | hit rate 0.065% among 360,000; in the data active means activation above about 50%; inconclusive means mostly about 30% to 49%
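Readout: EGFP and DsRed signals by fluorescent plate cytometry. Unstimulated transgenic mouse T cells received compound 60 min before antibody-bead stimulation, then incubated 18 h at 37 degrees C.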
a7 integrin act: qHTS for Activators of Integrin-Mediated Alleviation for Muscular Dystrophy | alpha7betagal myoblasts, beta-gal FDG fluorescence, 48 h | Potency, µM (titrated, usually from 38.3 µM), most hits filed as activators | hit rate 0.064% among 350,000 | AID 624291, 2012; further: nearly all actives have a fitted effect of over 60% in size
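alpha7betagal+/- myoblasts (passage 13, 250/well) treated 48 h at 37C with compounds at 1:260 dilution of DMSO stock. Lysed, then beta-galactosidase activity read as FDG fluorescence (ex 480/em 540) after 30 min, with pre-read for autofluorescence.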
BCR signal inh: qHTS Assay to Find Inhibitors of Chronic Active B-Cell Receptor Signaling; ABC-DLBCL IkBa-CBG/CBR reporter, luminescence ratio, 4 h; Potency, µM (series often up to 46.1 µM), most hits filed as inhibitors; hit rate 0.05% among 340,000; AID 493014, 2011; active means well fitted inhibition curve with a large enough effect in the signal ratio, with a control signal flat, not every such curve was filed as active; inconclusive means small, poorly fitted or top-dose-only effect, or effect the other way, or a change in a side signal; the % refers to the signal ratio
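TMD8 ABC-DLBCL cells carrying doxycycline-inducible green luciferase fused to IkappaBalpha plus unfused red luciferase were exposed to compounds (up to 46 uM) for 4 hrs at 37C. Activity came from the overlap-corrected green/red luminescence ratio.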
N370S GC mod: qHTS Assay for Inhibitors and Activators of N370S glucocerebrosidase as a Potential Chaperone Treatment of Gaucher Disease; hit rate 0.092% among 330,000; Potency, µM (titrated, usually from 59.4 µM), hits mostly inhibitors; N370S GC spleen homogenate, 4MU-glucoside fluorescence; Lysosomal acid glucosylceramidase (Homo sapiens), P04062
Large screens that a line does not name were inactive. Compounds with a hit are over-represented: about 1.4% of the library has one in this group of screens. Unless noted, the call rests on the fitted dose curve; in most records, active means well fitted curve in the direction sought with a large enough effect; inconclusive means small, poorly fitted or top-dose-only effect, or another doubt; inactive means no such curve, though single readings can be large; an effect the other way counts as inactive or inconclusive.

O=Cc1sc(Nc2ccccc2)nc1Cl	Nrf2 ARE act 14µM, BCR signal inh inconclusive
COc1cc(/C=N/NC(=O)NC2CCCCC2)ccc1O	BCR signal inh 13µM, N370S GC mod inconclusive
O=C(Cc1ccc(Br)cc1)N1CCCC1	none
CC(=O)c1cccc(NC(=O)COc2ccccc2C(=O)Nc2ccccc2)c1	none (no result: Nrf2 ARE act, IL2 activator, a7 integrin act, BCR signal inh, N370S GC mod)
Cc1ccc(NC(=O)N2CCC(c3ccccc3)C2)cc1C (centres undefined)	BRCA1 expr up 2.8µM, BCR signal inh inconclusive
COc1ccc2c(c1)cc1c(=O)n(CC(=O)NC(C)C)nc(C)n12	none (no result: BRCA1 expr up, IL2 activator, a7 integrin act, BCR signal inh, N370S GC mod)
COc1cc(C#Cc2c(C=O)n(C)c3ccccc23)cc(OC)c1	IL2 activator 51 (no result: N370S GC mod)
O=C(NCCCn1ccnc1)/C(=C/c1ccco1)NC(=O)c1ccco1	a7 integrin act inconclusive
COCCCNC(=O)c1ccc([N+](=O)[O-])cc1	none
COC(=O)c1cccc(F)c1C(=O)c1cccc2ccccc12	none (no result: BCR signal inh, N370S GC mod)
CCOC(=O)c1cnc(SCc2ccc(C)cc2)nc1N	BRCA1 expr up 7.08µM, BCR signal inh inconclusive
O=C(CSc1ccc(-c2ccco2)nn1)Nc1ccccc1F	none
N/C(=N\OC(=O)Cc1cccs1)c1ccccc1	BCR signal inh inconclusive
COc1ccc(C(=O)Nc2cnn(Cc3c(F)cccc3Cl)c2)cc1OC	BCR signal inh inconclusive
C/C(=N\OC(=O)c1ccc(Cl)cc1)c1sc(-c2ccccc2)nc1C	BRCA1 expr up 4µM
O=C(CSc1cn(Cc2ccccc2)c2ccccc12)N1CCOCC1	BRCA1 expr up 7.9µM
O=c1c2ccccc2sc2ccc(NCCCN3CCOCC3)cc12	BRCA1 expr up 11.2µM (no result: BCR signal inh, N370S GC mod)
O=C(CSc1nncs1)NC(=O)Nc1ccc2c(c1)OCCO2	BRCA1 expr up 4.5µM
CN(N=Cc1ccccc1O)c1ccc2ccccc2n1	Nrf2 ARE act 4.5µM (no result: BCR signal inh, N370S GC mod)
O=C(CSc1nnc(-c2cccs2)n1-c1cccc(Cl)c1)c1cccc2c1OCCO2	a7 integrin act inconclusive, BCR signal inh inconclusive
COc1ccc(C)cc1Nc1n[n+](-c2ccccc2)c(-c2ccc(NC(C)=O)cc2)s1	none
Cc1cc(N/N=C/c2cccc(Br)c2)nc2ccccc12	BRCA1 expr up inconclusive, BCR signal inh inconclusive
Nc1ccc2oc(-c3ccccc3Cl)cc(=O)c2c1O	BRCA1 expr up 7.08µM
CCc1ccc(C2CC(=O)c3c([nH]c(C(=O)OC4CCCC4)c3C)C2)cc1 (centres undefined)	none (no result: BRCA1 expr up, IL2 activator, a7 integrin act, BCR signal inh, N370S GC mod)
OC(c1ccccc1)c1ncc(-c2ccccc2Cl)[nH]1 (centres undefined)	BRCA1 expr up 10µM (no result: a7 integrin act, BCR signal inh, N370S GC mod)
O=C(Nc1ccccc1)Nc1ccc(Nc2ccccc2)cc1	BRCA1 expr up 4µM (no result: BCR signal inh, N370S GC mod)
O=c1c2ccccc2nnn1CSc1nnc2ccccn12	BRCA1 expr up 5.6µM
CCOC(=O)Cn1c(=O)c(-c2ccccc2N)nc2ccccc21	none
O=[N+]([O-])c1cc(F)c2cccnc2c1O	BCR signal inh 16µM
COc1ccccc1-c1nc(COc2ccc(Cl)cc2Cl)no1	BRCA1 expr up 4.5µM, BCR signal inh inconclusive
COc1cccc2c(=O)c(C(=O)NCCc3ccccc3)c[nH]c12	BRCA1 expr up 10µM (no result: BCR signal inh, N370S GC mod)
COc1ccc(C(=O)Nc2nc3ccccc3s2)cc1	BCR signal inh inconclusive
S=c1nc(-c2ccccc2)oc2c1CCCC2	Nrf2 ARE act 11µM, BRCA1 expr up inconclusive
COc1cc(S(=O)(=O)N2CCN(c3ccccn3)CC2)ccc1Br	BCR signal inh inconclusive
C/C=C(\C)C(=O)OC1[C@H](OC(C)=O)C2(CO)C(CC1(C)C)C1=CCC3C4(C)CCC(O[C@@H]5O[C@H](C(=O)O)[C@@H](O[C@@H]6O[C@H](CO)[C@@H](O)[C@H](O)[C@H]6O)[C@H](O)[C@H]5O[C@H]5O[C@H](CO)[C@@H](O)[C@H](O)[C@H]5O)[C@](C)(CO)C4CCC3(C)[C@]1(C)C[C@H]2O (some centres undefined)	none (no result: BCR signal inh, N370S GC mod)

Bioassay records deposited in PubChem by National Center for Advancing Translational Sciences (NCATS).
